Test results taken from the supplement of paper PMC6522484.
± gives the standard deviation of the averaged measurements.

Legend:
[1] = test system: DLD1; experiment: cell viability (CellTiter-Glo) relative to plate median (fraction of plate median); higher = more viable cells; details: 5 µM; treatment time 24 h; reporter: 7TFP
Method in brief: (§1)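 Each entry is a luminescence signal normalised to the plate median, averaged over independent replicates. The replicate count was two, and the cells were colorectal cancer lines with stable lentiviral TCF/Wnt firefly luciferase reporters exposed to library compounds at a final 5 µM for 24 h. Firefly luciferase and CellTiterGlo were measured on parallel plates.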

[2] = test system: HCT116; experiment: as above; details: 5 µM; treatment time 24 h; reporter: TCF4/Wnt
Method in brief: as §1

[3] = test system: SW480; experiment: as above; details: 5 µM; treatment time 24 h; reporter: 7TFP
Method in brief: as §1

[4] = test system: DLD1; experiment: TCF/Wnt firefly luciferase reporter signal relative to plate median (fraction of plate median); higher = higher Wnt reporter signal; details: 5 µM; treatment time 24 h; reporter: 7TFP
Method in brief: as §1

[5] = test system: SW480; experiment: as above; details: 5 µM; treatment time 24 h; reporter: 7TFP
Method in brief: as §1

SMILES | cell viability [1] | cell viability [2] | cell viability [3] | TCF/Wnt firefly luciferase reporter signal [4] | TCF/Wnt firefly luciferase reporter signal [5]
O=C(O)c1cc2cc(F)ccc2[nH]1 | 1.02 ± 0.053 | 1.115 ± 0.0071 | 1.07 ± 0.085 | 0.963 ± 0.0057 | 1.08 ± 0.085
CNC[C@H](O)c1cccc(O)c1 | 1.02 ± 0.033 | 1.09 ± 0.064 | 0.955 ± 0.062 | 1.02 ± 0.13 | 1.075 ± 0.0071
C=C1C2CC[C@@]3(C)[C@H](c4ccoc4)OC(=O)C[C@]13O[C@H]1CC(=O)C(C)(C)[C@H](C(O)C(=O)OC)[C@@]21C (stereo not given in full) | 0.97 ± 0.042 | 1.01 ± 0.087 | 0.991 ± 0.055 | 1.02 ± 0.11 | 1.02 ± 0.047
CC(=O)OCC(=O)[C@@]1(O)CC[C@H]2[C@@H]3CC[C@@H]4C[C@H](O)CC[C@]4(C)[C@H]3C(=O)C[C@@]21C | 0.905 ± 0.11 | 1 ± 0.071 | 0.939 ± 0.011 | 0.968 ± 0.036 | 0.885 ± 0.019
Cc1ccc(/C(=C\CN2CCCC2)c2ccccn2)cc1 | 0.984 ± 0.037 | 0.968 ± 0.088 | 0.945 ± 0.048 | 0.886 ± 0.064 | 0.956 ± 0.091
CN[C@@H]1[C@@H](O[C@H]2O[C@H](CO)[C@@H](N)[C@H](O)[C@H]2O)OC2C[C@@H](N)[C@@H](O[C@H]3[C@H](O)[C@@H](O)[C@H](N)C[C@@H]3N)OC2[C@@H]1O (stereo not given in full) | 0.893 ± 0.0028 | 0.952 ± 0.03 | 0.965 ± 0.037 | 1.08 ± 0.028 | 0.88 ± 0.11
CC(C)(C)CC(C)(C)c1ccc(OCCOCC[N+](C)(C)Cc2ccccc2)cc1 | 1.07 ± 0.028 | 0.99 ± 0.071 | 1.05 ± 0.021 | 0.983 ± 0.081 | 0.897 ± 0.017
CC1=CC(=O)c2ccccc2C1=O | 1.04 ± 0.05 | 0.955 ± 0.064 | 1.025 ± 0.0071 | 1.02 ± 0.044 | 0.914 ± 0.013
CC(N)CCCC(C)(C)O (stereo not given) | 1.01 ± 0.092 | 0.955 ± 0.078 | 0.933 ± 0.022 | 1.03 ± 0.021 | 1.04 ± 0.035
C[C@]12CCC[C@H](O1)c1c(cc3c(c1O)C(=O)c1c(O)cc(O)cc1C3=O)O2 [Averufin (Isoform B, Compound ID 7395)] | 1.09 ± 0.14 | 1.01 ± 0.014 | 1.03 ± 0.054 | 1.02 ± 0.035 | 0.942 ± 0.14
Cc1cc(/C=C/c2ccc3cc(N(C)C)ccc3[n+]2C)c(C)n1-c1ccccc1 | 0.899 ± 0.057 | 0.592 ± 0.17 | 0.852 ± 0.08 | 0.774 ± 0.1 | 0.588 ± 0.085
CC(C)CCC[C@@H](C)[C@H]1CC[C@H]2[C@@H]3CC[C@@H]4C[C@H](O)CC[C@]4(C)[C@H]3CC[C@]12C | 1.06 ± 0.028 | 1.01 ± 0.033 | 1.02 ± 0.076 | 0.985 ± 0.036 | 1.03 ± 0.07
C[C@]12C=CC(=O)C=C1CC[C@@H]1[C@@H]2[C@@H](O)C[C@@]2(C)[C@H]1CC[C@]2(O)C(=O)COC(=O)CCC(=O)O | 1.02 ± 0.028 | 1.01 ± 0.092 | 1.03 ± 0.014 | 1.075 ± 0.0071 | 0.969 ± 0.072
Oc1ncnc2[nH]ncc12 | 0.939 ± 0.063 | 1.05 ± 0.12 | 1.07 ± 0.057 | 1.03 | 0.961 ± 0.11
O=C(O)C1CCCNC1 (stereo not given) | 0.994 ± 0.023 | 1 ± 0.071 | 0.948 ± 0.067 | 1.03 ± 0.065 | 0.938 ± 0.13
CN1CCCC(n2nc(Cc3ccc(Cl)cc3)c3ccccc3c2=O)CC1 (stereo not given) | 1.01 ± 0.021 | 1.015 ± 0.0071 | 1.045 ± 0.0071 | 1.17 ± 0.17 | 1.06 ± 0.057
O=C1N=C(O)NC1(c1ccccc1)c1ccccc1 | 1.06 ± 0.05 | 0.957 ± 0.015 | 1.005 ± 0.0071 | 1.08 ± 0.021 | 1.08 ± 0.021
COc1ccc2c3c1O[C@H]1C[C@@H](O)C=C[C@@]31CCN(C)C2 | 1.04 ± 0.05 | 1 ± 0.081 | 1.03 ± 0.045 | 0.9965 ± 0.0021 | 1.05
CC12CCC3c4ccc(OCc5ccccc5)cc4CCC3C1C[C@@H](O)[C@@H]2O (stereo not given in full) | 1.08 ± 0.085 | 0.992 ± 0.026 | 1.01 | 0.95 ± 0.14 | 0.993 ± 0.025
COc1ccc([C@H]2COc3c(ccc(O)c3OC)C2)c(OC)c1O | 1.01 ± 0.038 | 0.95 ± 0.052 | 1.03 ± 0.014 | 0.987 ± 0.13 | 0.878 ± 0.069
COc1cc(C(C)=O)cc(OC)c1O | 1.03 | 0.922 ± 0.086 | 1.01 ± 0.018 | 0.946 ± 0.1 | 0.958 ± 0.012
CC1=CCc2c(cc3oc(C)cc(=O)c3c2O)OC1 | 1 ± 0.084 | 1.02 ± 0.033 | 1.06 ± 0.071 | 1.18 ± 0.15 | 1.11 ± 0.085
Cc1cccc(N(C)C(=S)Oc2ccc3ccccc3c2)c1 | 1.07 ± 0.028 | 1.09 ± 0.099 | 0.987 ± 0.018 | 0.897 ± 0.07 | 0.95 ± 0.04
OC[C@H]1O[C@H]([S-])[C@H](O)[C@@H](O)[C@@H]1O.[Au+] | 0.945 ± 0.21 | 0.921 ± 0.019 | 1.11 ± 0.021 | 0.891 ± 0.12 | 0.265 ± 0.088
COc1cc(NS(C)(=O)=O)ccc1Nc1c2ccccc2nc2ccccc12 | 1.11 ± 0.14 | 0.83 ± 0.09 | 1.03 ± 0.035 | 0.973 ± 0.053 | 0.841 ± 0.11
CC(C)C[C@H]1NC(=O)[C@@H](NC(=O)c2ncccc2O)[C@@H](C)OC(=O)[C@H](c2ccccc2)N(C)C(=O)[C@H](C)NC(=O)[C@H]([C@@H](C)C(C)C)N(C)C(=O)CN(C)C(=O)[C@H]2C[C@@H](O)CN2C1=O [Viridogrisein] | 1.04 ± 0.11 | 0.954 ± 0.066 | 0.971 ± 0.11 | 1.12 ± 0.021 | 0.999 ± 0.073
